# From the supplement of paper PMC8728848
# This is one part of a sample in which the strongest signals are shown more often than they occur.
# B1: rAAL-I144G (Agrocybe aegerita), Q6WY08 (protein)
# chain: MQGVNIYNISAGTSVDLAAPVTTGDIVTFFSSALNLNAGAGNPNNTTLNLFAENGAYLLHIAFRLQENVIIFNSRQPDGPWLVEQRVSDVANQFAGIDGKAMVTVFDHGDKYQVVINEKTVIQYTKQISGLTLSLSYNATEETSGFSTVVEAVTYTGLALEHHHHHH
# How the values were obtained:
# Experiment in all cases: glycan array binding signal (z-score within array); higher = stronger binding
# Conditions in all cases: glycan notation: IUPAC condensed, linker removed; mutation: I144G
# [1] = target: Fuc(a1-2)Gal(b1-3)GalNAc(b1-3)Gal(a1-4)Gal(b1-4)Glc
# Outline: (§1)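 From the Consortium for Functional Glycomics database, 3228 arrays were curated, keeping only those whose protein sequence was available. Binding is given as a within-array Z-score averaged across arrays sharing a protein sequence and across linkers. Negative Z-scores can be read as non-binding.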
# [2] = target: Fuc(a1-2)Gal(b1-3)GlcNAc(b1-3)[Fuc(a1-2)Gal(b1-3)GlcNAc(b1-6)]GalNAc
# Outline: as §1
# [3] = target: Fuc(a1-2)Gal(b1-4)[Fuc(a1-3)]GlcNAc(b1-3)[Neu5Ac(a2-6)Gal(b1-4)GlcNAc(b1-6)]Gal(b1-4)Glc
# Outline: as §1
# [4] = target: Fuc(a1-2)[Gal(a1-3)]Gal(b1-4)GlcNAc(b1-6)GalNAc
# Outline: as §1
# [5] = target: Fuc(a1-2)[GalNAc(a1-3)]Gal
# Outline: as §1
# [6] = target: Fuc(a1-2)[GalNAc(a1-3)]Gal(b1-3)GlcNAc(b1-2)Man(a1-3)[Fuc(a1-2)[GalNAc(a1-3)]Gal(b1-3)GlcNAc(b1-2)Man(a1-6)]Man(b1-4)GlcNAc(b1-4)[Fuc(a1-6)]GlcNAc
# Outline: as §1
# [7] = target: Gal(a1-3)Gal(b1-4)GlcNAc(b1-2)Man(a1-3)[Gal(a1-3)Gal(b1-4)GlcNAc(b1-2)Man(a1-6)]Man(b1-4)GlcNAc(b1-4)GlcNAc
# Outline: as §1
# [8] = target: Gal(a1-4)Gal(b1-4)GlcNAc(b1-3)Gal(b1-4)Glc
# Outline: as §1
# Gal(b1-3)Gal(b1-4)GlcNAc = target: Gal(b1-3)Gal(b1-4)GlcNAc
# Outline: as §1
# [9] = target: Gal(b1-3)GalNAc(b1-4)[Neu5Ac(a2-3)]Gal(b1-4)Glc
# Outline: as §1
# [10] = target: Gal(b1-4)GlcNAc(b1-3)Gal(b1-3)GalNAc
# Outline: as §1
# Gal3S(b1-3)GalNAc = target: Gal3S(b1-3)GalNAc
# Outline: as §1
# [11] = target: GlcA3S(b1-3)Gal(b1-4)GlcNAc(b1-2)Man
# Outline: as §1
# [12] = target: GlcA3S(b1-3)Gal(b1-4)GlcNAc(b1-3)Gal(b1-4)Glc
# Outline: as §1
# [13] = target: GlcNAc(b1-2)Man(a1-3)[GlcNAc(b1-4)][GlcNAc(b1-2)Man(a1-6)]Man(b1-4)GlcNAc(b1-4)[Fuc(a1-6)]GlcNAc
# Outline: as §1
# [14] = target: GlcNAc(b1-3)Gal(b1-3)GalNAc
# Outline: as §1
# GlcNAc(b1-6)GalNAc = target: GlcNAc(b1-6)GalNAc
# Outline: as §1
# [15] = target: Neu5Ac(a2-3)Gal(b1-3)GalNAc
# Outline: as §1
# [16] = target: Neu5Ac(a2-3)Gal(b1-3)GalNAc(b1-3)Gal(a1-4)Gal(b1-4)Glc
# Outline: as §1
# [17] = target: Neu5Ac(a2-3)Gal(b1-3)GalNAc(b1-4)[Neu5Ac(a2-3)]Gal(b1-4)Glc
# Outline: as §1
# [18] = target: Neu5Ac(a2-3)Gal(b1-3)GalNAc6S
# Outline: as §1
# [19] = target: Neu5Ac(a2-3)Gal(b1-3)[GlcNAc(b1-6)]GalNAc
# Outline: as §1
# [20] = target: Neu5Ac(a2-3)Gal(b1-4)GlcNAc(b1-2)Man(a1-3)[GlcNAc(b1-4)][Neu5Ac(a2-3)Gal(b1-4)GlcNAc(b1-2)Man(a1-6)]Man(b1-4)GlcNAc(b1-4)GlcNAc
# Outline: as §1
# [21] = target: Neu5Ac(a2-3)Gal(b1-4)GlcNAc(b1-2)[Neu5Ac(a2-3)Gal(b1-4)GlcNAc(b1-6)]Man(a1-6)[Neu5Ac(a2-3)Gal(b1-4)GlcNAc(b1-2)Man(a1-3)][GlcNAc(b1-4)]Man(b1-4)GlcNAc(b1-4)GlcNAc
# Outline: as §1
# [22] = target: Neu5Ac(a2-3)Gal(b1-4)GlcNAc(b1-3)Gal
# Outline: as §1
# [23] = target: Neu5Ac(a2-6)Gal(b1-4)GlcNAc(b1-2)Man(a1-3)[Neu5Ac(a2-6)Gal(b1-4)GlcNAc(b1-2)Man(a1-6)]Man(b1-4)GlcNAc(b1-4)GlcNAc
# Outline: as §1
# [24] = target: Neu5Ac(a2-6)Gal(b1-4)GlcNAc(b1-2)Man(a1-3)[Neu5Ac(a2-6)Gal(b1-4)GlcNAc(b1-2)Man(a1-6)]Man(b1-4)GlcNAc(b1-4)[Fuc(a1-6)]GlcNAc
# Outline: as §1
# [25] = target: Neu5Ac(a2-6)Gal(b1-4)GlcNAc(b1-3)Gal(b1-4)GlcNAc
# Outline: as §1
# [26] = target: Neu5Ac(a2-6)Gal(b1-4)GlcNAc(b1-3)Gal(b1-4)[Fuc(a1-3)]GlcNAc(b1-3)Gal(b1-4)[Fuc(a1-3)]GlcNAc
# Outline: as §1
# [27] = target: Neu5Ac(a2-8)Neu5Ac(a2-3)Gal(b1-3)GalNAc(b1-4)[Neu5Ac(a2-3)]Gal(b1-4)Glc
# Outline: as §1
# [28] = target: Neu5Ac9Ac(a2-3)Gal(b1-3)GlcNAc
# Outline: as §1
# Neu5Gc(a2-6)GalNAc = target: Neu5Gc(a2-6)GalNAc
# Outline: as §1
# [29] = target: Neu5Gc(a2-8)Neu5Ac(a2-3)Gal(b1-4)GlcNAc
# Outline: as §1
# [30] = target: Neu5Gc(a2-8)Neu5Gc(a2-3)Gal(b1-4)GlcNAc
# Outline: as §1
binder,measurement,setting,value
B1,glycan array binding signal (z-score),[1],-0.112
same,glycan array binding signal (z-score),[2],-0.208
same,glycan array binding signal (z-score),[3],-0.075
same,glycan array binding signal (z-score),[4],-0.088
same,glycan array binding signal (z-score),[5],-0.166
same,glycan array binding signal (z-score),[6],-0.134
same,glycan array binding signal (z-score),[7],2.88
same,glycan array binding signal (z-score),[8],-0.026
same,glycan array binding signal (z-score),Gal(b1-3)Gal(b1-4)GlcNAc,-0.134
same,glycan array binding signal (z-score),[9],-0.191
same,glycan array binding signal (z-score),[10],-0.191
same,glycan array binding signal (z-score),Gal3S(b1-3)GalNAc,17.3
same,glycan array binding signal (z-score),[11],11.8
same,glycan array binding signal (z-score),[12],9.46
same,glycan array binding signal (z-score),[13],-0.15
same,glycan array binding signal (z-score),[14],-0.103
same,glycan array binding signal (z-score),GlcNAc(b1-6)GalNAc,-0.16
same,glycan array binding signal (z-score),[15],1.67
same,glycan array binding signal (z-score),[16],1.35
same,glycan array binding signal (z-score),[17],1.33
same,glycan array binding signal (z-score),[18],4.09
same,glycan array binding signal (z-score),[19],1.74
same,glycan array binding signal (z-score),[20],1.63
same,glycan array binding signal (z-score),[21],-0.073
same,glycan array binding signal (z-score),[22],-0.059
same,glycan array binding signal (z-score),[23],-0.111
same,glycan array binding signal (z-score),[24],-0.049
same,glycan array binding signal (z-score),[25],-0.176
same,glycan array binding signal (z-score),[26],-0.095
same,glycan array binding signal (z-score),[27],1.99
same,glycan array binding signal (z-score),[28],-0.174
same,glycan array binding signal (z-score),Neu5Gc(a2-6)GalNAc,-0.086
same,glycan array binding signal (z-score),[29],-0.169
same,glycan array binding signal (z-score),[30],-0.122
